In all, about 360,000 compounds went through this assay and about 11,000 (3.1%) were called active. Inconclusive results (about 2%) are left out. The sample holds actives, similar compounds and a random draw of the others, so the mix is not that of the screen. No stated cut-off is given here; in the data, active means fluorescence intensity above about 16000; inconclusive means no clear call, values can overlap the other calls; inactive means below that.
Experiment: compound fluorescence in toxin protease inhibitor counterscreen, primary screen, artefact control for toxin protease inhibitor project, biochemical, multiplex microsphere, HTS (AID 624483)
Conditions: compound autofluorescence counterscreen, microsphere flow cytometry; active compounds read high

Row | SMILES | fluorescence intensity
1 | O=C(CCN1C(=O)c2ccccc2C1=O)C1=NN[C@@H]2C(=O)N(c3ccc(F)cc3)C(=O)[C@H]12 | 2580 (inactive)
2 | O=C(OCC(=O)N1CCCCCC1)c1ccc(Cl)nc1 | 3860 (inactive)
3 | CCCCOC(=O)c1ccc(N2C(=O)CC(N3CCN(C/C=C/c4ccccc4)CC3)C2=O)cc1 (centres undefined) | 22500 (active)
4 | C/C(CCc1ccccc1)=N\NC(=O)c1ccc(CN2CCOCC2)cc1 | 2210 (inactive)
5 | c1ccc2c(C[n+]3csc4ccccc43)cccc2c1 | 24500 (active)
6 | C=CCn1c(CC(=O)Nc2cccc(OC)c2)nnc1SCC(=O)NC1CCCCC1 | 21000 (active)
7 | O=S(=O)(NC1CC2CCC1C2)c1ccc(Cl)cc1 (centres undefined) | 3140 (inactive)
8 | CN[C@H]1C[C@H]2c3cc(Oc4ccccc4C)ccc3CCN2C(=O)[C@H]1[C@H](C)O | 5280 (inactive)
9 | COc1ccc(C(C)C)cc1-c1ccc2nncn2c1 | 3610 (inactive)
10 | COc1cc(C2NC(=O)NC(c3ccccc3)=C2C(C)=O)c(Br)cc1OCC(N)=O (centres undefined) | 3130 (inactive)
11 | CCc1cc2cc(OC)ccc2nc1SCC(=O)Nc1cc(OC)c(OC)cc1C(=O)O | 4520 (inactive)
12 | O=C(CC(c1ccccc1)c1ccccc1)NCC(O)c1ccc([N+](=O)[O-])cc1 (centres undefined) | 3190 (inactive)
13 | Cc1cc(C)cc(NC(=O)CN2C(=O)c3ccccc3C2=O)c1 | 4110 (inactive)
14 | CN(Cc1nc2ccccc2s1)C(=O)c1ccc(F)cc1 | 3850 (inactive)
15 | COc1ccc(CC(=O)Nc2sc(Cc3ccccc3)c(C)c2C(N)=O)cc1 | 22200 (active)
16 | COc1ccc(C(C(=O)NC2CCCC2)N(CCCO)C(=O)Cn2nnc(-c3ccc(C)o3)n2)cc1 (centres undefined) | 5780 (inactive)
17 | Cc1ccc(S(=O)(=O)N(c2cccc(C)c2)C2CCS(=O)(=O)C2)cc1 (centres undefined) | 21200 (active)
18 | O=c1c2ccccc2nc(-c2ccc(Cl)cc2Cl)n1-c1ccncc1 | 18700 (active)
19 | CCN(CC)CCCC(C)n1c2nc(=O)[nH]c(=O)c-2nc2cc(Cl)ccc21 (centres undefined) | 3960 (inactive)
20 | CCc1ccc2c(c1)NC(=O)C2(C)Cc1ccc(OC(F)(F)F)cc1 (centres undefined) | 2900 (inactive)

Row | SMILES | fluorescence intensity
21 | C=C1C(=O)[C@]23C[C@H]1CCC2[C@@]1(C)C(C[C@@H]3O)[C@](C)(C(=O)O)CC[C@@H]1O (some centres undefined) | 4260 (inactive)
22 | CC(NCCc1ccc(S(N)(=O)=O)cc1)C(=O)NCc1ccccc1 (centres undefined) | 3370 (inactive)
23 | COc1ccc2c(c1)CCc1c(C(=O)N3CCCC3)noc1-2 | 21100 (active)
24 | Cc1cc2c(c(=O)n1Cc1ccco1)C(c1ccccc1)C(C#N)=C(N)O2 (centres undefined) | 23400 (active)
25 | Cc1cc(C(F)(F)F)nc(SCC(=O)Nc2nccs2)n1 | 4960 (inactive)
26 | CCn1c(CSc2nncn2-c2ccc(OC)cc2)nc2cc(S(=O)(=O)N(C)C)ccc21 | 20000 (active)
27 | COc1ccc(C)cc1NC(=O)NCc1ccccn1 | 2130 (inactive)
28 | O=[N+]([O-])c1ccc(C=Nc2ccc(Cl)cc2Cl)s1 | 22300 (active)
29 | CC1(C)OC(=O)C2=C(C[C@@H](C3CCCCC3)O[C@@H]2c2ccc(Cl)cc2)O1 | 6270 (inactive)
30 | N#Cc1c(NCCO)ccc([N+](=O)[O-])c1NCCO | 3950 (inactive)
31 | O=c1[nH][nH]c2c1[C@H](c1ccc(Cl)cc1)O[C@H](CCc1ccccc1)C2 | 5920 (inactive)
32 | Cn1c(Cc2cccs2)nnc1SCC(=O)Nc1ccccc1 | 5420 (inactive)
33 | OC[C@H]1O[C@@H](c2nc(-c3nc(-c4ccc(F)cc4)no3)cs2)[C@H](O)[C@@H](O)[C@H]1O | 4000 (inactive)
34 | CCCCN(C=O)c1c(CC)nc2c(OCCC3CCCCC3)cccn12 | 3460 (inactive)
35 | C/C(=N\NC(=S)Nc1ccc(C)cc1)c1cc2ccccc2o1 | 4230 (inactive)
36 | COC(=O)c1ccc(OCC(=O)NC(C)(C)C)cc1 | 2670 (inactive)
37 | CCc1ccc([C@@H]2CC(=O)[C@@H]3CN(S(=O)(=O)c4ccc(C)cc4)[C@H](c4ccc(Cl)cc4)C[C@@H]3N2S(=O)(=O)c2ccc(C)cc2)cc1 | 6290 (inactive)
38 | CCCCCn1nnnc1-c1nc2cc3ccccc3cc2[nH]c1=O | 5190 (inactive)
39 | Cc1cc(C)n2nc(SCC(=O)NC(=O)NCc3ccco3)nc2n1 | 3150 (inactive)
40 | Cc1ccc(S(=O)(=O)NC2CCCCCC2)cc1 | 3430 (inactive)

Row | SMILES | fluorescence intensity
41 | CC(C)COP(=O)(c1ccc(N(C)C)cc1)C(Nc1ccccc1)c1cccnc1 (centres undefined) | 2300 (inactive)
42 | N#Cc1ccc(C(c2ccc(C#N)cc2)n2cncn2)cc1 | 5930 (inactive)
43 | OCCC#Cc1ccc(N2C(c3ccsc3)=Cc3ccc(F)cc3C2c2c[nH]c3ccccc23)cc1 (centres undefined) | 4910 (inactive)
44 | C=CCC[C@@H](CCCCC)OC(=O)/C=C/[C@@H](O)[C@H](O)C[C@H](O)CC=C | 6190 (inactive)
45 | CN(C)/C=C/C(=O)c1ccccc1F | 4920 (inactive)
46 | CNC(=S)NNC(=O)c1cccn(Cc2ccccc2)c1=O | 4620 (inactive)
47 | COc1ccc(-c2cc(NC(C)=O)c3ncc(-c4cc(OC)c(OC)c(OC)c4)n3c2)cn1 | 2720 (inactive)
48 | CCOC(=O)[C@]12CCC=C1N(Cc1ccccc1)C(=O)[C@H](CC(=O)N1CCCC1)C2 | 5780 (inactive)
49 | O=C(NC1(C(F)(F)F)NC(=O)N(Cc2cccnc2)C1=O)c1ccccc1Cl (centres undefined) | 21200 (active)
50 | COc1ccc(NC(=O)C2=C(C)NC(=O)NC2c2ccccc2[N+](=O)[O-])cc1 (centres undefined) | 4060 (inactive)
51 | CCOC(=O)C1C(=O)NCC1c1ccccc1 (centres undefined) | 9370 (inactive)
52 | COCCNCCOCCOc1cccc(OC)c1 | 2470 (inactive)
53 | CC(C)C1Cc2[nH][nH]c(=O)c2C(c2ccc(Cl)cc2)O1 (centres undefined) | 5700 (inactive)
54 | O=C(NCC1CCCO1)/C(=C/c1ccc(Cl)cc1)NC(=O)c1ccccc1 (centres undefined) | 2550 (inactive)
55 | O=S1(=O)CC(N2CCN(CCO)CC2)CN1Cc1cn(Cc2ccc(Cl)cc2)nn1 (centres undefined) | 5500 (inactive)
56 | CC[C@@H]1CC2=C(C(=O)OC(C)(C)O2)[C@@H](CC)O1 | 5670 (inactive)
57 | CC1(C)CC(=O)C=C(NC2CC(C)(C)NC(C)(C)C2)C1 | 11500 (inactive)
58 | Cc1ccccc1N1CC(c2nc3ccccc3[nH]2)CC1=O (centres undefined) | 20000 (active)
59 | COC(CNC(=O)c1ccc2c(c1)ncn2-c1cc(C)cc(C)c1)OC | 3480 (inactive)
